# The list is not random: actives were taken first. Their share in the collection is about 2.4%.
# D2 ag-1 = agonists of human D2 dopamine receptor (beta-arrestin). activation, % (test concentration not listed). P14416. AID 624465. DiscoveRx PathHunter D2 beta-arrestin, luminescence, 90 min; 100% = 57 uM dopamine signal. hit rate 0.084% among 360,000; in the data active = activation above about 40%; inconclusive = between about 15% and that limit
# Target sequence (P14416 whole entry, looked up): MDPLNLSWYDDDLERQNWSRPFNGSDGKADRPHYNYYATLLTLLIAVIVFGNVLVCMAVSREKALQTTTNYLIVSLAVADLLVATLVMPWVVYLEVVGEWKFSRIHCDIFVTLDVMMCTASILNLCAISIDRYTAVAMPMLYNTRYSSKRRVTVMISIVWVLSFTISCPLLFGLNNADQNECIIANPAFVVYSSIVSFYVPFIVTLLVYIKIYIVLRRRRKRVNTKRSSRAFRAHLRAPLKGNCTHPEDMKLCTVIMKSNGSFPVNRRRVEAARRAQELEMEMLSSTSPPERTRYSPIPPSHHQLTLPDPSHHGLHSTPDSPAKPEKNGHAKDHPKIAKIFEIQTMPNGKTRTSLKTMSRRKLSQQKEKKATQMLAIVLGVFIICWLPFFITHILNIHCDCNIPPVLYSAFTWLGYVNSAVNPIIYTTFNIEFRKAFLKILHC
#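 DiscoveRx PathHunter D2 beta-arrestin cells (2,100/well) attached overnight, then compound-stimulated 90 min at 37 C in HBSS/10 mM HEPES/0.1% Tween-20 buffer; beta-galactosidase complementation read by luminescence after 1 h at ambient temperature. Dopamine 57 uM final (EC100) as control.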
# D2 PAM-1 = potentiates the human D2 dopamine receptor allosterically | AID 624464 | P14416 | potentiation, % (no concentration beside the values) | hit rate 0.23% among 360,000 | DiscoveRx D2 beta-arrestin cells, luminescence, 90 min; 100% = 57 uM dopamine signal; in the data active = potentiation above about 50%; inconclusive = mostly about 30% to 49%
#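 PathHunter D2 cells, attached overnight at 37 deg C, received compound in DMSO plus dopamine at EC20 (50 nM final) for 90 min at 37 deg C. Beta-arrestin recruitment was read as luminescence after 1 h with detection reagent at ambient temperature.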
# D2 antag = antagonists of human D2 dopamine receptor; AID 485344; P14416; inhibition, % at 10 µM; hit rate 2% among 340,000; HEK293 TREx D2 cells, calcium flux, dopamine EC80; in the data active = inhibition above about 30%; inactive = below that, where a call was filed; note: 0% is about no effect
#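 Calcium mobilization kinetics were recorded at 1 s intervals in tetracycline-induced HEK293 T-REx D2 cells, first for 180 s after compound addition and then 180 s after EC80 dopamine.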
# D2 PAM-2 = D2 dopamine receptor (human) potentiation. potentiation, % at 10 µM. hit rate 0.34% among 340,000. AID 485347. P14416. HEK293 T-REx D2, calcium flux, EC20 dopamine potentiation;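 active = potentiation over 3 SD above the plate norm, cut at about 30% in these data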; note: 0% is about no effect
#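 Potentiation of an EC20 dopamine calcium response measured kinetically over 180 s, after a preceding 180 s compound-only read flagging agonists. Cells: inducible Hek293 Trex D2 line, 4000/well, cultured overnight at 30 C before dye loading.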
# D2 ag-2 = D2 dopamine receptor (human) agonism. AID 485358. hit rate 0.53% among 340,000. activation, % at 2 µM. HEK293 T-REx D2 cells, calcium flux agonist mode;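 active = activation over 3 SD above normal in the single-dose calcium agonist read, cut at about 30% in these data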; note: 0% is about no effect
#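 Tetracycline-induced HEK293 T-REx cells with force-coupled D2 receptor, plated overnight at 30 C, loaded with no-wash calcium dye. After a 10 s baseline, compound was pin-added and calcium flux read kinetically for 180 s; calcium rises flagged agonists.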
# * marks the source's active call; other numbers are inactive results; ? = inconclusive; nt = not tested or not shown.
SMILES,D2 ag-1,D2 PAM-1,D2 antag,D2 PAM-2,D2 ag-2
CCn1nc(C)c2c(-c3ccccc3)cc(=O)n(C(C)C(=O)NCc3ccc(C)cc3)c21 (stereo unspecified),nt,nt,nt,nt,0
Cc1cc(C)cc(NC(=O)C2CC3CCC2C3)c1 (stereo unspecified),-2,-2,56*,-16,-2
Cc1ccc(C)c(N2CCN(CCCNC(=O)Cn3cc4c(n3)CCCCC4)CC2)c1,2,-11,65*,-21,2
CCC(CO)Oc1cc(NCc2ccccc2)c2ncn(C(C)C)c2c1 (stereo unspecified),6,-16,nt,nt,nt
S=C(Nc1ccc(Cl)cc1)c1nc2ccccc2s1,-3,-18,-7,2,0
COc1ccc(N(CC(=O)NCCc2ccc(OC)c(OC)c2)S(=O)(=O)c2c(C)noc2C)cc1,64*,-2,-12,-2,1
O=C(CSc1nnc(C2CC2)n1Cc1ccccc1)N1CCN(S(=O)(=O)c2ccccc2)CC1,-3,6,-5,-1,1
CC(C)[C@H](NC(=O)N1CCn2c1nc1ccccc12)C(=O)N[C@H](C(=O)O)c1ccccc1,-4,-25,58*,9,-6
CCC(C)[C@H](NC(=O)N1CCn2c1nc1ccccc12)C(=O)NCc1ccccc1 (stereo partly specified),-4,-5,-1,32*,0
CCCC(=O)OCc1cnc(C)c2oc(=O)c(C(=O)Nc3ccc(F)cc3C)cc12,nt,nt,nt,nt,2
CCN1CCN(C(=O)c2ccc3c(c2)N(Cc2c(F)cccc2Cl)C(=O)c2ccccc2S3)CC1,nt,nt,nt,-18,nt
CCN(CC)S(=O)(=O)c1ccc(Cl)c(C(=O)Nc2ccc(Cl)cc2[N+](=O)[O-])c1,12,63*,-9,3,-1
O=C(CCCCCN1C(=O)CCC1=O)Nc1ncn[nH]1,0,0,45*,nt,2
O=C(NCc1ccc(F)cc1)c1cnc(N2CCCCC2)c2ccccc12,nt,nt,nt,1,-1
CNC(=O)c1cnc2sc(N3CCCCCC3)nn2c1=O,nt,nt,nt,1,0
O=C(Cn1ncc2c(=O)oc3ccccc3c21)NCCN1CCN(c2ccccc2F)CC1,-2,-6,-17,-25,37*
CCOC(=O)c1[nH]c2ccccc2c1NC(=S)Nc1ccccc1,?,13,5,16,1
CCOC(=O)c1c(-c2ccc(C)cc2C)csc1NC(=O)c1ccccc1Cl,nt,nt,nt,0,nt
Cc1ccccc1NC(=O)Cn1c(=O)n(CCC(=O)NCc2ccc3c(c2)OCO3)c(=O)c2sccc21,nt,nt,nt,-5,0
COc1cc(/C=N\NC(=O)c2ccc(C)nc2)ccc1OC(=O)c1ccco1,1,3,34*,-10,0
CCN(C(=O)COC(=O)c1c(-c2ccccc2)noc1C)c1c(N)n(Cc2ccccc2)c(=O)[nH]c1=O,1,-8,nt,nt,nt
Cc1ccccc1NC(=O)CCCn1nc(C)c2c(C)n(-c3ccccc3)nc2c1=O,3,-8,-8,-3,0
Cc1nonc1C(=O)N/N=C/c1cccc(O)c1,-5,-1,33*,15,-1
CCCCn1c(SCC(=O)c2ccc(OCC)cc2)nc2cc(S(N)(=O)=O)ccc21,-1,-4,45*,14,0
C=CCOc1ccccc1CN(C(=O)CCl)c1ccc2c(c1)OCO2,-4,-3,33*,5,0
SMILES,D2 ag-1,D2 PAM-1,D2 antag,D2 PAM-2,D2 ag-2
COC(=O)C1=C(C(=O)OC)N2C=CC=CC2(C)C(C(=O)OC)=C1C(=O)OC (stereo unspecified),-3,-9,32*,-1,-2
CCN1C(=O)/C(=C/c2ccc(N3CCCC3)cc2)NC1=S,1,-11,8,-17,59*
Cc1nc(-c2ccccc2)sc1CCNC(=O)C(=O)Nc1ccc2c(c1)OCO2,nt,nt,nt,10,1
COc1c(C)cc(S(=O)(=O)NCCc2c(C)[nH]c3ccccc23)c(C)c1C,nt,nt,nt,-3,1
O=C(CCCn1cnc([N+](=O)[O-])n1)Nc1cccc(O)c1,1,4,35*,6,2
Nc1nc(NCCO)nc(N2CCCCCC2)c1[N+](=O)[O-],1,4,-6,3,1
c1ccc(CCNCCCOc2cccc3ccccc23)cc1,-7,-27,35*,1,1
COc1ccc(C(CNC(=O)C(C)(C)Oc2ccc(Cl)cc2)N2CCCC2)cc1 (stereo unspecified),-1,-37,97*,-24,0
CN(C)CCOC(c1ccccc1)c1ccccc1 (tested in a mixture with another compound),-7,-15,-10,7,-3
Cc1nn(C)c(C)c1S(=O)(=O)N1CCC(C(=O)NCCC2=CCCCC2)CC1,-2,-9,30*,-7,-1
CC(C)COc1ccccc1C(=O)NC(CO)C(=O)O (stereo unspecified),-2,-6,43*,7,-1
Cc1ccccc1Cn1c2ccccc2c2cnn(CC(=O)NCCc3ccccc3)c(=O)c21,nt,nt,nt,0,-1
COc1ccc(OCC(=O)NNC(=O)c2cccs2)cc1,1,10,1,3,0
COc1ccc(C(CNC(=O)c2oc3cc(Br)ccc3c2C)N2CCCCC2)cc1 (stereo unspecified),-1,-17,61*,-22,0
C/C=C(\C)C(=O)OC1[C@H](OC(C)=O)C2(CO)C(CC1(C)C)C1=CCC3C4(C)CCC(O[C@@H]5O[C@H](C(=O)O)[C@@H](O[C@@H]6O[C@H](CO)[C@@H](O)[C@H](O)[C@H]6O)[C@H](O)[C@H]5O[C@H]5O[C@H](CO)[C@@H](O)[C@H](O)[C@H]5O)[C@](C)(CO)C4CCC3(C)[C@]1(C)C[C@H]2O (stereo partly specified),41*,-63,nt,nt,nt
COCC(=O)N1c2nc(-c3ccco3)nn2C2(CCCCC2)[C@@H]2CCCC[C@@H]21,nt,nt,nt,23,-2
CCCCNC(=O)CSc1nc2nc(C)c(Cc3ccccc3C)c(C)n2n1,nt,nt,nt,21,nt
CCn1cnc2c1c(=O)n(Cc1nnc3n1-c1ccccc1SC3)c(=O)n2Cc1ccccc1,-4,0,5,34*,2
COc1ccc(NC(=O)CSc2c(C(C)C)cnc3c2c(=O)n(C)c(=O)n3C)c(OC)c1,nt,nt,nt,12,0
Cc1cccc(CNC(=O)C2CCC(=O)N(C3CC3)C2)c1 (stereo unspecified),-1,-4,0,52*,0
O=C(c1ccc2c3c(cccc13)CC2)C1CCCN(Cc2ccccn2)C1 (stereo unspecified),-2,-7,37*,-18,0
COc1ccc(OCc2cc(C(=O)N3CCC(OC)CC3)no2)c2ccccc12,7,53*,10,4,0
CCCCOc1ccc(Cc2c(COCC)[nH]c(=S)[nH]c2=O)cc1,-4,-15,35*,-11,1
c1ccc2c(c1)CCCN2Cc1nnnn1CC1CCCO1 (stereo unspecified),-7,-10,-22,32*,0
